Data from PubChem BioAssay AID1159580 (chemical genetic matrix, 2015).
Hit rate of the full screen: of about 5,500 compounds, about 2,000 (36%) were called active. Not shown: some 18% with an inconclusive outcome. Cut-off read from the data, not from the text of the source: active = normalized growth mostly below about 0.91 (no sharp cut-off); inconclusive = no clear call, values can overlap the other calls; inactive = mostly above about 0.92. Some of the results follow.

Experiment: chemical genetic growth profiling, strain panel (AID 1159580);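 note: tested at 20 µM; growth read once vehicle control cultures reached saturation at 30 °C; 1 = growth at the plate median or of vehicle wells; lower values mean less growth of the strain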
Details: S. cerevisiae deletion strains, growth OD
[1] = locus YDL101C, strain DUN1, hits give low values
[2] = locus YHR030C, strain SLT2, hits give low values
[3] = locus YHR079C, strain IRE1, hits give low values
[4] = locus YJL095W, strain BCK1, hits give low values
[5] = locus YJR066W, strain TOR1, hits give low values
[6] = locus YLR113W, strain HOG1, hits give low values
[7] = locus YNL183C, strain NPR1, hits give low values
[8] = locus YOR231W, strain MKK1, hits give low values
[9] = locus YPL256C, strain CLN2, hits give low values

Measured: normalized growth

N#C/C(N=Cc1cc(Cl)cc(Cl)c1O)=C(\C#N)N=Cc1cc(Cl)cc(Cl)c1O
active: locus YDR477W, strain SNF1, hits give low values 0.503 | locus YGR040W, strain KSS1, hits give low values 0.621 | locus YGR052W, strain FMP48, hits give low values 0.552 | locus YGR092W, strain DBF2, hits give low values 0.129 | [2] 0.381 | [3] 0.397 | locus YHR082C, strain KSP1, hits give low values 0.587 | locus YHR205W, strain SCH9, hits give low values 0.415 | [4] 0.448 | locus YJL157C, strain FAR1, hits give low values 0.664 | locus YJR066W, strain TOR1 (second series), hits give low values 0.588 | [5] 0.414 | locus YKL048C, strain ELM1, hits give low values 0.594 | locus YKL101W, strain HSL1, hits give low values 0.538 | locus YKL203C, strain TOR2, hits give low values 0.454 | [6] 0.509 | locus YLR133W, strain CKI1, hits give low values 0.52 | locus YLR403W, strain SFP1, hits give low values 0.457 | locus YMR205C, strain PFK2 (second series), hits give low values 0.609 | locus YNL020C, strain ARK1, hits give low values 0.403 | locus YNL307C, strain MCK1 (second series), hits give low values 0.286 | locus YOR061W, strain CKA2, hits give low values 0.349 | locus YOR119C, strain RIO1, hits give low values 0.476 | [8] 0.475 | locus YPL031C, strain PHO85, hits give low values 0.547 | locus YPL153C, strain RAD53, hits give low values 0.538 | locus YPL204W, strain HRR25, hits give low values 0.63 | [9] 0.503
inactive: locus YAR019C, strain CDC15, hits give low values 0.923 | locus YBL105C, strain PKC1, hits give low values 0.929 | locus YBR135W, strain CKS1, hits give low values 0.927 | locus YBR136W, strain MEC1, hits give low values 0.917 | locus YBR160W, strain CDC28, hits give low values 0.922 | locus YDL017W, strain CDC7, hits give low values 0.923 | locus YDL028C, strain MPS1, hits give low values 0.915 | [1] 0.954 | locus YDL108W, strain KIN28, hits give low values 0.926 | locus YDL132W, strain cdc53, hits give low values 0.943 | locus YDL214C, strain PRR2, hits give low values 0.754 | locus YDR052C, strain DBF4, hits give low values 0.936 | locus YDR054C, strain cdc34, hits give low values 0.916 | locus YDR226W, strain ADK1, hits give low values 0.925 | locus YER123W, strain YCK3, hits give low values 0.735 | locus YER133W, strain GLC7, hits give low values 0.725 | locus YFL009W, strain cdc4, hits give low values 0.931 | locus YFL029C, strain CAK1, hits give low values 0.929 | locus YFR003C, strain YPI1, hits give low values 0.914 | locus YFR019W, strain FAB1, hits give low values 0.912 | locus YFR028C, strain CDC14, hits give low values 0.931 | locus YIL147C, strain SLN1, hits give low values 0.914 | locus YJL128C, strain PBS2, hits give low values 0.905 | locus YJR016C, strain ILV3, hits give low values 0.93 | locus YKL067W, strain YNK1, hits give low values 0.74 | locus YKL193C, strain SDS22, hits give low values 0.922 | locus YML070W, strain DAK1, hits give low values 0.747 | locus YMR001C, strain CDC5, hits give low values 0.919 | locus YMR277W, strain FCP1, hits give low values 0.92 | locus YNL006W, strain LST8, hits give low values 0.93 | locus YNL161W, strain CBK1, hits give low values 0.929 | [7] 0.587 | locus YNL207W, strain RIO2, hits give low values 0.916 | locus YNL222W, strain SSU72, hits give low values 0.937 | locus YOL078W, strain AVO1, hits give low values 0.928 | locus YOL136C, strain PFK27, hits give low values 0.769 | locus YOR329C, strain SCD5, hits give low values 0.931 | locus YPL209C, strain IPL1, hits give low values 0.934 | locus YPR025C, strain CCL1, hits give low values 0.935 | locus YPR106W, strain ISR1, hits give low values 0.923 | locus YPR111W, strain DBF20, hits give low values 0.927 | strain NNK1, hits give low values 0.908 | strain TSCII, hits give low values 0.934

COC(=O)N/N=C\c1c[n+]([O-])c2ccccc2[n+]1[O-]
inactive: locus YAL021C, strain ccr4, hits give low values 0.985 | locus YAL026C, strain drs2, hits give low values 0.999 | locus YAL030W, strain snc1, hits give low values 0.982 | locus YBL061C, strain skt5, hits give low values 0.975 | locus YBR009C, strain hhf1, hits give low values 0.99 | locus YBR023C, strain chs3, hits give low values 0.987 | locus YBR171W, strain sec66, hits give low values 0.981 | locus YBR231C, strain swc5, hits give low values 0.974 | locus YBR279W, strain paf1, hits give low values 0.987 | locus YCL011C, strain gbp2, hits give low values 0.992 | locus YCL016C, strain dcc1, hits give low values 0.993 | locus YCL069W, strain vba3, hits give low values 0.992 | locus YCR088W, strain abp1, hits give low values 0.986 | locus YDL005C, strain med2, hits give low values 0.98 | locus YDL040C, strain nat1, hits give low values 0.989 | locus YDR001C, strain nth1, hits give low values 0.998 | locus YDR069C, strain doa4, hits give low values 0.978 | locus YDR137W, strain rgp1, hits give low values 1.01 | locus YDR159W, strain sac3, hits give low values 1.02 | locus YDR195W, strain ref2 0.985 | locus YDR297W, strain sur2, hits give low values 0.983 | locus YDR334W, strain swr1, hits give low values 1 | locus YDR335W, strain msn5, hits give low values 0.983 | locus YDR392W, strain spt3, hits give low values 0.986 | locus YEL003W, strain gim4, hits give low values 0.975 | locus YEL037C, strain rad23, hits give low values 0.998 | locus YEL061C, strain CIN8 (second series), hits give low values 1 | locus YER015W, strain faa2, hits give low values 0.972 | locus YER016W, strain bim1, hits give low values 0.998 | locus YER111C, strain swi4, hits give low values 0.984 | locus YER155C, strain BEM2 (second series), hits give low values 0.982 | locus YFR010W, strain ubp6, hits give low values 0.981 | locus YGL167C, strain pmr1, hits give low values 0.978 | locus YGL173C, strain kem1, hits give low values 0.981 | locus YGL227W, strain vid30, hits give low values 0.987 | locus YGL240W, strain doc1, hits give low values 0.974 | locus YGL253W, strain hxk2, hits give low values 0.988 | locus YHR013C, strain ard1, hits give low values 1.06 | locus YHR027C, strain rpn1, hits give low values 0.995 | [2] 1.07 | [3] 1.04 | locus YHR142W, strain chs7, hits give low values 0.988 | locus YJL092W, strain hpr5, hits give low values 0.994 | locus YJL095W, strain BCK1 (second series), hits give low values 0.973 | [4] 1.05 | locus YJL115W, strain asf1, hits give low values 0.987 | locus YJL129C, strain trk1, hits give low values 1.03 | locus YJL154C, strain vps35, hits give low values 0.997 | locus YJL164C, strain tpk1, hits give low values 0.976 | locus YJL166W, strain qcr8, hits give low values 0.98 | [5] 0.905 | locus YKL160W, strain elf1, hits give low values 0.973 | locus YKR026C, strain gcn3, hits give low values 0.991 | locus YKR091W, strain srl3, hits give low values 0.988 | locus YLL001W, strain dnm1, hits give low values 0.991 | locus YLL026W, hits give low values 0.98 | locus YLL041C, strain sdh2, hits give low values 0.993 | locus YLR027C, strain aat2, hits give low values 0.986 | [6] 1.06 | locus YLR221C, strain rsa3, hits give low values 0.979 | locus YLR258W, strain gsy2, hits give low values 0.985 | locus YLR262C, strain YPT6 (second series), hits give low values 1 | locus YLR320W, strain mms22, hits give low values 0.976 | locus YLR342W, strain FKS1, hits give low values 0.997 | locus YLR357W, strain rsc2, hits give low values 0.981 | locus YLR370C, strain arc18, hits give low values 0.988 | locus YLR384C, strain iki3, hits give low values 0.986 | locus YML120C, strain ndi1, hits give low values 0.975 | locus YMR125W, strain sto1, hits give low values 1.02 | locus YMR129W, hits give low values 0.984 | locus YMR205C, strain PFK2, hits give low values 0.988 | locus YMR231W, strain pep5, hits give low values 0.969 | locus YNL071W, strain lat1, hits give low values 0.995 | [7] 0.981 | locus YNL209W, strain ssb2, hits give low values 0.987 | locus YNL248C, strain rpa49, hits give low values 1 | locus YNL322C, strain KRE1 (second series), hits give low values 0.993 | locus YNR049C, strain mso1, hits give low values 0.983 | locus YOR001W, strain rrp6, hits give low values 0.989 | locus YOR070C, strain gyp1, hits give low values 0.979 | locus YOR080W, strain dia2, hits give low values 0.985 | locus YOR083W, strain WHI5, hits give low values 0.983 | locus YOR106W, strain vam3, hits give low values 0.943 | [8] 1.05 | locus YOR265W, strain rbl2, hits give low values 0.985 | locus YOR270C, strain vph1, hits give low values 0.864 | locus YOR290C, strain snf2, hits give low values 0.996 | locus YPL051W, strain arl3, hits give low values 0.918 | locus YPL078C, strain atp4, hits give low values 0.971 | locus YPL106C, strain sse1, hits give low values 0.986 | locus YPL240C, strain hsp82, hits give low values 0.991 | [9] 1.09
active: locus YMR058W, strain fet3, hits give low values 0.883

O=C[C@H](O)[C@@H](O)[C@H](O)CO
inactive: [2] 1.04 | [3] 1.06 | [4] 1.06 | [5] 0.998 | [6] 1.07 | [7] 1.03 | [8] 1.09 | [9] 1.02

Clc1ccc2ocnc2c1
inactive: locus YAL013W, strain DEP1, hits give low values 1.01 | locus YBR229C, strain ROT2, hits give low values 1.01 | [1] 1 | locus YDR150W, strain NUM1, hits give low values 0.95 | locus YEL061C, strain CIN8, hits give low values 1.01 | locus YGR078C, strain PAC10, hits give low values 1 | locus YGR229C, strain SMI1, hits give low values 1.01 | [2] 1.05 | locus YHR087W, strain rtc3, hits give low values 0.996 | locus YJR043C, strain POL32, hits give low values 0.931 | locus YJR075W, strain HOC1, hits give low values 0.999 | locus YKL190W, strain CNB1, hits give low values 1.02 | locus YLR039C, strain RIC1, hits give low values 1.02 | locus YLR058C, strain SHM2 (second series), hits give low values 1 | locus YLR085C, strain ARP6, hits give low values 0.997 | locus YLR262C, strain YPT6, hits give low values 1.08 | locus YML094W, strain GIM5, hits give low values 0.999 | locus YMR219W, strain ESC1, hits give low values 1.01 | locus YMR263W, strain SAP30, hits give low values 1.01 | locus YNL128W, strain TEP1, hits give low values 1.02 | locus YNL153C, strain GIM3, hits give low values 0.996 | locus YNL298W, strain CLA4 (second series), hits give low values 1.04 | locus YNL322C, strain KRE1, hits give low values 1.01 | locus YNR030W, strain Alg12, hits give low values 1 | locus YOL006C, strain TOP1, hits give low values 1.09 | locus YPL055C, strain LGE1, hits give low values 0.906 | locus YPL241C, strain CIN2, hits give low values 1.01 | locus YPR135W, strain CTF4, hits give low values 1.08
